For 5 compounds, z-score and composite z-score results are on record in PubChem BioAssay.

Assay [1] in a line: E. coli DRC41 culture turbidity changes, primary screen, E. coli filamentation inducer project, strain DRC41, OD650, 48 h (AID 1152).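 Further: E. coli MC1000 strain DRC41 lacking acrAB efflux pump and sulA.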 The settings on record: E. coli DRC41 (acrAB sulA), higher = more signal, called active from +8 up or from −8 down.
A short description of assay [2]: small-molecule binders of probe aLefty1, primary screen, biochemical, small-molecule microarray, 635/667 nm fluorescence (AID 1153).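 Further: score merges spot fluorescence with signal-to-noise ratio from the scanned slide images.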 Conditions: higher = more signal.
Assay [3] can be described thus: PSAC antagonists in infected red cells, primary screen, cell-based, P. falciparum Indochina, OD700, 1 h (AID 1154). Conditions: P. falciparum Indochina infected RBC osmotic lysis, higher = more signal, called active from +8 up or from −8 down.
A short description of assay [4]: PSAC antagonists in infected red cells, primary screen, cell-based, P. falciparum Indochina, OD700, 2 h (AID 1155).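 Further: lysis reports solute entry through the parasite surface anion channel PSAC; channel blockers reduce lysis of infected cells.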 The settings on record: P. falciparum Indochina infected erythrocytes, osmotic lysis OD700; higher = more signal, called active from +8 up or from −8 down.
Assay [5] in a line: osmotic lysis modulators in infected erythrocytes, primary screen, PSAC antagonist project, cell-based, P. falciparum Indochina, OD700, 3 h (AID 1156). Conditions: higher = more signal, called active from +8 up or from −8 down.
Assay [6] can be described thus: PSAC antagonists in infected red cells, primary screen, cell-based, P. falciparum Indochina, OD700, 18 h (AID 1157). The settings on record: P. falciparum Indochina infected erythrocytes, osmotic lysis OD700, 18 h; higher = more signal, called active from +8 up or from −8 down.
A short description of assay [7]: modulators of S6 phosphorylation in cells, primary screen, cell-based, A549, cytoblot, luminescence, serum-stimulated (AID 1158).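 Further: serum-stimulated A549 lung adenocarcinoma cells; signal is phosphorylated S6 detected by cytoblot immunostaining with HRP secondary.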 The settings on record: A549 phospho-S6 cytoblot, 5 h, higher = more signal.
For assay [8], the target named is NADPH oxidase 2 (Homo sapiens) (UniProt P04839). Put plainly: NOX2-dependent H2O2 signal modulators, primary screen, NOX inhibitor project, cell-based, HEK293-NOX2, PMA-stimulated, Amplex Red fluorescence (AID 1159). Further: test concentration not given here. Conditions: 45 min, higher = more signal, called active from +8 up or from −8 down.
Assay [9] concerns the target NADPH oxidase 4 (Homo sapiens) (UniProt Q9NPH5). The assay is described as follows: NOX4-dependent H2O2 signal modulators, primary screen, NOX inhibitor project, cell-based, HEK293-NOX4, tetracycline-induced, Amplex Red fluorescence (AID 1160). The settings on record: 45 min, higher = more signal, called active from +8 up or from −8 down.
Assay [10] deals with NADPH oxidase 5 (Homo sapiens) (UniProt Q96PH1). Put plainly: NOX5-dependent H2O2 signal modulators, primary screen, NOX inhibitor project, cell-based, HEK293-NOX5, Amplex Red fluorescence (AID 1161). Conditions: HEK293-NOX5, ionomycin, 45 min, higher = more signal.
A short description of assay [11]: A549 cell viability effects, profiling panel, calcein-AM fluorescence, 48 h, basal (AID 1162). Further: test concentration not given here. The settings on record: higher = more signal.
Assay [12] can be described thus: adipocyte viability effects, profiling panel, cell-based, 3T3-L1 adipocytes, calcein-AM fluorescence, 48 h, basal (AID 1163). Further: test concentration not given here. Conditions: 3T3-L1 adipocytes viability, higher = more signal.
A short description of assay [13]: HepG2 cell viability effects, profiling panel, calcein-AM fluorescence, 48 h, basal (AID 1164). Further: test concentration not given here. Conditions: higher = more signal.
Assay [14] is described as follows: MM1S cell viability effects, profiling panel, calcein-AM fluorescence, 48 h, basal (AID 1165).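 Further: viability of MM1S multiple myeloma cells under basal unstimulated conditions; test concentration not given here.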 The settings on record: higher = more signal.
The nature of assay [15]: basal RPMI8226 viability, no added stimulus, profiling panel, cell-based, calcein-AM fluorescence, 48 h, PK04 Diversity Set (AID 1166).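 Further: cells grown under basal conditions without added stimulus; test concentration not given here.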 Conditions: RPMI8226 myeloma viability, higher = more signal.
Assay [16] can be described thus: basal HepG2 mitochondrial membrane potential changes, profiling panel, cell-based, JC-1 fluorescence, 24 h, 100 nL compound (AID 1167). Further: test concentration not given here. The settings on record: higher = more signal.
A short description of assay [17]: basal 3T3-L1 adipocyte mitochondrial potential changes, profiling panel, cell-based, JC-1 fluorescence, 3T3-L1 adipocytes, 24 h, 100 nL compound (AID 1168). Further: test concentration not given here. The settings on record: JC-1 mitochondrial fluorescence, higher = more signal, called active from +8 up or from −8 down.
A short description of assay [18]: basal RPMI8226 mitochondrial membrane potential changes, profiling panel, cell-based, JC-1 fluorescence, 24 h, 100 nL compound (AID 1169). Further: test concentration not given here. Conditions: RPMI8226 myeloma, JC-1 mitochondrial potential fluorescence, higher = more signal.
Assay [19] is described as follows: basal MM1S mitochondrial membrane potential changes, profiling panel, cell-based, JC-1 fluorescence, 24 h, 100 nL compound (AID 1170). Further: test concentration not given here. The settings on record: higher = more signal.
Assay [20] is described as follows: A549 lung cancer cell viability effects, profiling panel, resazurin fluorescence, 24 h, PK04 Diversity Set (AID 1171). Further: test concentration not given here. Conditions: higher = more signal, called active from +8 up or from −8 down. In general terms: Resazurin is reduced to fluorescent resorufin, in cell work by metabolically active cells.

SMILES strings stand for the structures. Activity calls are given as the source filed them.

NADPH oxidase 5 (Homo sapiens), sequence (Q96PH1 whole entry, looked up): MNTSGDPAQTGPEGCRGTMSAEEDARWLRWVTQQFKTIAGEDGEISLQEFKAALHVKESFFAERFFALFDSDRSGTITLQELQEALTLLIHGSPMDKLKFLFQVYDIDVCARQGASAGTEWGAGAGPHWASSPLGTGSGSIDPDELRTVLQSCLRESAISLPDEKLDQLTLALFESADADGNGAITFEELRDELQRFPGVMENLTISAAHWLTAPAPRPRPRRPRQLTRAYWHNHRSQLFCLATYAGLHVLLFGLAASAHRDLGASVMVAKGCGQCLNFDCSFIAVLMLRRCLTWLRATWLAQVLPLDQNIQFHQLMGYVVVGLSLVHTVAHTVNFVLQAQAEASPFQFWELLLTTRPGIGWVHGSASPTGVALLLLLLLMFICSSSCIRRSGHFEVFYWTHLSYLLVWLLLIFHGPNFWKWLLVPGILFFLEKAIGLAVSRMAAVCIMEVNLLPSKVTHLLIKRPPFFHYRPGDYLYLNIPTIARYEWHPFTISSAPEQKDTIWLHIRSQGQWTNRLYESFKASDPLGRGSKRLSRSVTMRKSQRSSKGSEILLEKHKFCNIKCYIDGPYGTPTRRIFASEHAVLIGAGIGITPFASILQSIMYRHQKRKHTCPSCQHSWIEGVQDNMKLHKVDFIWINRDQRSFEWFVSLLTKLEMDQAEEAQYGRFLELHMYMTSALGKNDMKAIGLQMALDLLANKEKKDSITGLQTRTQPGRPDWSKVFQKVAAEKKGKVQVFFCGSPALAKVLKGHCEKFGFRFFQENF
NADPH oxidase 4 (Homo sapiens), sequence (Q9NPH5 whole entry, looked up): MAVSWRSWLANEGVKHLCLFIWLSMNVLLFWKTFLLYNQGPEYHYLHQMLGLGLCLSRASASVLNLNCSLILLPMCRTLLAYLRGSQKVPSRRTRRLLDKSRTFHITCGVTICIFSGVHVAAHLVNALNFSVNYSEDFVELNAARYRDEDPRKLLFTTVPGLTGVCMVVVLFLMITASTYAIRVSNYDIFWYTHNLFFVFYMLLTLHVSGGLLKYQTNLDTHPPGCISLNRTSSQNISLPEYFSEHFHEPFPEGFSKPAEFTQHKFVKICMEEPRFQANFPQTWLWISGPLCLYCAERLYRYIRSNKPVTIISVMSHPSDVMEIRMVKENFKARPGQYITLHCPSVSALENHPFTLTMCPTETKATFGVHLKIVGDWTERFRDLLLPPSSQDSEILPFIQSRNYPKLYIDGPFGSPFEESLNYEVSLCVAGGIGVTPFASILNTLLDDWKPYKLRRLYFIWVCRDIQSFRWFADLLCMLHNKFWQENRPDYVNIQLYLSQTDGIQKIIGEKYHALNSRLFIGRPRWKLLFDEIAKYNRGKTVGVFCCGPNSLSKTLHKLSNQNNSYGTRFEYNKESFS
NADPH oxidase 2 (Homo sapiens), sequence (P04839 whole entry, looked up): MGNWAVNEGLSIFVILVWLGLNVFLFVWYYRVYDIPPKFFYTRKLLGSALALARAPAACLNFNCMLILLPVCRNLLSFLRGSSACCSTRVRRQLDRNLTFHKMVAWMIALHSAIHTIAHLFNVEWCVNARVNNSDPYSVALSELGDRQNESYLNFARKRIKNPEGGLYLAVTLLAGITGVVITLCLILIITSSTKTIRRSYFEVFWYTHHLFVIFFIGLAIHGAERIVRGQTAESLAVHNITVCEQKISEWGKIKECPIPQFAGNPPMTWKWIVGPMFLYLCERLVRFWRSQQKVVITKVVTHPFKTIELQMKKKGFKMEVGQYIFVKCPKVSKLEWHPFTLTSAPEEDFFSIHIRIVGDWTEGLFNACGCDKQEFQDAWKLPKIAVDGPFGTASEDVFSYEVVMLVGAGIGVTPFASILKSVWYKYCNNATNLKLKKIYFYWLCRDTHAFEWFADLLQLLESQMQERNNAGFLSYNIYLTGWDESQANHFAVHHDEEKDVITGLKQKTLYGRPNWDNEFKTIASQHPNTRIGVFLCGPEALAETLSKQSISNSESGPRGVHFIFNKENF

As to `COC(=O)C1=CC(CCCO)=CC(C2CC2)N(Cc2cccc(OC(F)(F)F)c2)C=C1C(=O)OC` (stereo not given), the z-score in assay [1] is -1.16 (inactive); in assay [3], 3.22 (inactive); in assay [4], 0.455 (inactive); in [5], -0.623 (inactive); in assay [6], 0.526 (inactive); in assay [7] it was 0.204. Further, the z-score in [8] is -0.179 (inactive); in assay [9], -0.34 (inactive); in [10], 0.973; in assay [11], -0.851; in assay [12], 0.589; in assay [13] it was 0.525. Also, the z-score in assay [14] was -0.525; in assay [15], -0.708; in assay [16], 1.18; in assay [17] it was 0.767 (inactive); in assay [18], -0.862; in [19], -0.159. In addition, in assay [20], the z-score is 0.644 (inactive). The compound further displayed a composite z-score in assay [2] of 0.193.
For `N#Cc1ccc(C(O)C2C=CC3C(=O)NC(=O)C3N2Nc2ccccn2)cc1` (stereo not given), the z-score in assay [1] is 0.261 (inactive); in assay [3], 0.104 (inactive); in [4], -0.88 (inactive); in [5], -0.138 (inactive); in assay [6], -1.01 (inactive); in assay [7], -0.0329. Moreover, the z-score in assay [8] was -1.73 (inactive); in assay [9], -2.92 (inactive); in assay [10] it was -1.67; in assay [11], 0.517; in assay [12], -0.239; in assay [13] it was 1.43. The z-score in assay [14] was 0.435; in [15] it was -0.792; in assay [16] it was -0.183; in [17], -0.277 (inactive); in assay [18], 0.274; in assay [19], -0.839. Also, in assay [20], the z-score was -1.36 (inactive). In addition, the composite z-score in assay [2] was found to be 0.0341.
`COCC(=C=CC[C@@H](O)c1cccc(OCCO)c1)C[C@@H](O)COCc1ccccc1`: the z-score in [1] is 1.63 (inactive); in assay [3], 8.33 (active); in assay [4], -1.22 (inactive); in assay [5] it was 1.08 (inactive); in assay [6], -2.47 (inactive); in assay [7] it was 1.31. Further, the z-score in assay [8] was -0.0404 (inactive); in [9], -0.268 (inactive); in assay [10], -1.62; in assay [11] it was 1.06; in assay [12] it was 1.08; in assay [13] it was 1.41. Also, the z-score in [14] is 1.16; in assay [15], 0.34; in [16] it was 0.638; in [17] it was 0.362 (inactive); in assay [18], 0.539; in assay [19], 0.532. In addition, in assay [20], the z-score was 0.244 (inactive). In assay [2], this compound came in with a composite z-score of 1.24.
In the case of `COc1ccc([Si](C)(C)[C@H]2[C@H](CCn3cc([C@H](O)c4ccccc4)nn3)O[C@@]3(C(=O)N(C)c4c(Br)cc(C)cc43)[C@@H]2C)cc1`, the z-score was 0.45 (inactive) in assay [1]; 5.6 (inactive) in assay [3]; 1.59 (inactive) in assay [4]; 1.25 (inactive) in assay [5]; 1.11 (inactive) in [6]; -0.108 in [7]. The z-score in [8] was 0.276 (inactive); in assay [9] it was 0.825 (inactive); in assay [10], 0.37; in [11], -1.94; in [12] it was 1.69; in assay [13], -4.58. The z-score was -2.48 in [14]; -4.31 in assay [15]; -0.281 in assay [16]; -0.162 (inactive) in assay [17]; -1 in assay [18]; 0.212 in assay [19]. Further, the z-score in assay [20] was -2.66 (inactive). Besides, the composite z-score in assay [2] is -0.196.
Take `NCCCC[C@@H]1NC(=O)[C@H]2C[C@@H](C(=O)O)[C@@H](c3cccc(OCCO)c3)N2C1=O`: the z-score in assay [1] was -1.23 (inactive); in assay [3] it was -1.87 (inactive); in assay [4], -0.195 (inactive); in assay [5], 0.452 (inactive); in assay [6], 0.253 (inactive); in assay [7], -0.993. In addition, the z-score in assay [8] was 2.14 (inactive); in assay [9], 0.834 (inactive); in assay [10] it was 0.415; in [11], -0.917; in assay [12], -0.61; in assay [13], 0.274. In addition, the z-score in assay [14] is -1.81; in [15], 0.0324; in assay [16], -2.23; in [17] it was 0.0425 (inactive); in [18], -0.392; in assay [19] it was -0.658. In addition, the z-score in assay [20] is 0.506 (inactive). Besides, the composite z-score in [2] stood at 0.951.
